Publication PMC4336329 (PLoS ONE, 2015)
Out of some 310,000 compounds screened, about 14,000 (4.5%) showed an effect of 50% or more. Effects have a minus sign here. For the sample, strong results were picked, then their nearest neighbours and some compounds at random.

What follows are compounds tested against human ether-à-go-go-related gene (hERG) potassium channel (human, UniProt Q12809) (assay: primary screen, population patch clamp on CHO cells stably expressing hERG; higher = less effect of the substance).
Sequence of human ether-à-go-go-related gene (hERG) potassium channel (Q12809 whole entry, looked up): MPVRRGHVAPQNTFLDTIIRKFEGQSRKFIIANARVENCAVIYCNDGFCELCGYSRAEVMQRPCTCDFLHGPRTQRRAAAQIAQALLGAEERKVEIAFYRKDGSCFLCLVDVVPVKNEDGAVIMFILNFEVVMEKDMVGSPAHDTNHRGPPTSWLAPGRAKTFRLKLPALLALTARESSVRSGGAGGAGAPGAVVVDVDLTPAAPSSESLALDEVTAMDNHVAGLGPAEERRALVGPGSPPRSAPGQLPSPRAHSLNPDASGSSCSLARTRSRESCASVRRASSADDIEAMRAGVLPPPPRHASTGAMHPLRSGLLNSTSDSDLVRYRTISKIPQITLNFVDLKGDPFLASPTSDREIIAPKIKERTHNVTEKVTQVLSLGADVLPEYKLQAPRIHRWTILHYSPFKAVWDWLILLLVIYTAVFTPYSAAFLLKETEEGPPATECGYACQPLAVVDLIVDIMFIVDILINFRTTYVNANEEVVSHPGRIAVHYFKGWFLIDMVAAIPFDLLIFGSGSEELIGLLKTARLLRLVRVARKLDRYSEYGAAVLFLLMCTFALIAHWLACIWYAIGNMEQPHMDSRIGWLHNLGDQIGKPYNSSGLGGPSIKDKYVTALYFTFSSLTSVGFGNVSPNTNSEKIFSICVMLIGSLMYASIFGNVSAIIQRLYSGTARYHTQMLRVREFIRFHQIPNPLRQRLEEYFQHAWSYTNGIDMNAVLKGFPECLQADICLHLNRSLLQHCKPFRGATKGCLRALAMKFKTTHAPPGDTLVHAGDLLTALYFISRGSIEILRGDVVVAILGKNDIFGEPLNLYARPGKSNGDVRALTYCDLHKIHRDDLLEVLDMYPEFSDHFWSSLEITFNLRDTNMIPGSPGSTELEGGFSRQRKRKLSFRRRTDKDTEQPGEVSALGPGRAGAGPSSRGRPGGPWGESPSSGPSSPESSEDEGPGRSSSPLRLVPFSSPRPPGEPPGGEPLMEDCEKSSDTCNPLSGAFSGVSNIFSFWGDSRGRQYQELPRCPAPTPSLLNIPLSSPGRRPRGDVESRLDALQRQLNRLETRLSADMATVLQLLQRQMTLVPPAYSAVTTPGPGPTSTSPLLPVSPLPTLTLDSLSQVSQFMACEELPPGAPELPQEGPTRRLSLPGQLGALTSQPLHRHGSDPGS
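Further: peak tail current of the secondary pulse compared with the same well before compound.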

| Compound | hERG current change (%, negative = inhibition) at 10uM [%] |
| --- | --- |
| COc1ccc(Cl)cc1C(=O)Nc1ccccc1N1CCN(C)CC1 | -79.3 |
| CCOc1ccc(OCC(O)CNC2CCN(Cc3ccccc3)CC2)cc1.O=C(O)C(=O)O (centres unmarked) | -62.8 |
| O=C(Nc1nc2n(n1)C(c1ccccc1)CC(c1ccc(Cl)cc1)N2)c1ccco1 (centres unmarked) | -53.1 |
| COc1cccc(/C=C/c2ccc3cccc(O)c3n2)c1 | 14.8 |
| O=C1c2ccccc2C(=O)N1CCCCN(C(=O)c1ccc(Cl)s1)c1ccc(Cl)cc1 | 8.41 |
| OCCC1CN(Cc2ccccc2O)CCN1CCCc1ccccc1 (centres unmarked) | -74.8 |
| CCC(C(=O)OC(C)C(=O)Nc1ccc(Cl)cn1)c1ccccc1 (centres unmarked) | 0.842 |
| CC1CCCCN1Cc1c(O)ccc2c(=O)c(-c3ccccc3)coc12 (centres unmarked) | -38.2 |
| CC1(c2nnc(-c3ccccc3)o2)CC(c2ccc([N+](=O)[O-])cc2)=NO1 (centres unmarked) | 4.53 |
| COc1ccc(C(=O)Nc2ccc3c(c2)nc2n3CCSC2)cc1 | -24.7 |
| COC(=O)c1ccc(NC(=O)CSc2nn3c(=O)c(C)nnc3s2)cc1 | 7.44 |
| CC(Sc1nnc2ccccn12)C(=O)Nc1ccc(Cl)cn1 (centres unmarked) | -1.5 |
| CCN(CC)C(=O)CSc1nc2c(sc(=S)n2Cc2ccco2)c(=O)n1-c1ccccc1 | -29.4 |
| CC(=O)N1CCN(CC(=O)Nc2ccc(C#N)c(Cl)c2)CC1 | -71.7 |
| O=[N+]([O-])c1ccc(S(=O)(=O)NCCCc2ccccc2)cc1 | -64.6 |
| O=C(N/C(=C\c1ccc([N+](=O)[O-])cc1)C(=O)N1CCCCC1)c1ccc(Br)o1 | -72 |
| CCOc1ccccc1N(C(=O)c1ccccc1Cl)C1=NC(C)(C)CS1 | -2.51 |
| COc1ccc(-c2nc3ccccc3c(=O)n2-c2ccc(OC)cc2)cc1 | -4.5 |
| COc1ccccc1-c1cc(C(F)(F)F)nc(S(=O)(=O)CCCC(=O)N2CCOCC2)n1 | 2.47 |
| Cl.O=C(C(c1ccccc1)c1ccccc1)N1CCN(CC(O)COc2ccccc2)CC1 (centres unmarked) | -13.7 |
| CNC(=O)COc1ccc(S(=O)(=O)Nc2ccccc2)cc1 | 14.4 |
| COc1cc(OC)cc(C(=O)NC(C)c2cnn(-c3ccccc3C)c2C)c1 (centres unmarked) | -1.48 |

| Compound | hERG current change (%, negative = inhibition) at 10uM [%] |
| --- | --- |
| CCCC(=O)N1CCN(c2ccc([N+](=O)[O-])cc2Cl)CC1 | -52.2 |
| Nc1c(C(=O)NCC2CCCO2)c2nc3ccccc3nc2n1Cc1ccco1 (centres unmarked) | 10.5 |
| CCOc1ccc(CC(=O)OCn2nnc3ccccc3c2=O)cc1 | 11.4 |
| NNC(=O)c1oc2nc(-c3cccs3)cc(-c3ccco3)c2c1N | -69.8 |
| N=c1n(Cc2ccccc2)c2ccccc2n1Cc1ccccc1 | -62.1 |
| COc1cccc(CNC(=O)Cc2ccc(Br)cc2)c1 | 5.59 |
| COC(=O)C(C)Sc1ccc2nnc(-c3ccccc3)n2n1 (centres unmarked) | -30.8 |
| COc1cccc(C(=O)N2CCOCC2)c1 | 20.2 |
| O=C(CCCC1=NS(=O)(=O)c2ccccc2N1)N1CCN(c2ccc([N+](=O)[O-])cc2)CC1 | -1.34 |
| CCn1nc(C)c(CNC(=O)CC2C(=O)NCCN2CC(C)(C)C)c1C (centres unmarked) | 9.14 |
| O=C(Nc1ccccc1)C(c1ccccc1)c1ccccc1 | 15.1 |
| O=C(Nc1cccnc1)c1ccc(Cl)c(S(=O)(=O)N2CCCCC2)c1 | -15.6 |
| CCOC(=O)C1=C(c2ccccc2)O/C(=C(/C(=O)OC)C(F)(F)F)S1 | -3.45 |
| O=C(NCC1CCCN(Cc2ccc3c(c2)OCCO3)C1)c1ccc2c(c1)OCO2 (centres unmarked) | -18.8 |
| CS(=O)(=O)Nn1cnc2ccccc2c1=O | 10.7 |
| COc1ccc(/C=N\NC(=O)c2ccccc2F)cc1COc1ccc(F)cc1F | 11.7 |
| COc1ccc(C(=O)NC(=S)Nc2ccc(S(=O)(=O)Nc3cc(OC)ncn3)cc2)cc1 | 15.4 |
| COc1ccc(-n2cc(CNC3CCC(O)CC3)c(-c3cccc(F)c3)n2)cc1 (centres unmarked) | -45.3 |
| O=C1[C@@H]2[C@H](C(=O)N1n1cnnc1)[C@H]1C=C[C@@H]2C1 | 11.5 |
| CC1CN(CC(O)COc2ccc(C(C)C)cc2)CC(C)O1.Cl (centres unmarked) | -14.3 |
| COC(=O)c1cccc(NC(=O)c2ccco2)c1 | 4.02 |
| NC(=O)C1CCN(C(=O)c2ccc3c(c2)S(=O)(=O)c2ccccc2C3=O)CC1 | 2.8 |
